Assay outcomes: PubChem BioAssay, several laboratories
sEH activator = soluble epoxide hydrolase activators, primary screen, biochemical, human sEH; Bifunctional epoxide hydrolase 2 (Homo sapiens), P34913; purified human sEH enzymatic activity, activator screen; activation, % at 2 µM; 91,000 tested, 0.04% active; AID 717, 2007; in the data active = activation above about 37%
CYP2C9 inhib = blockers of cytochrome P450 2C9 activity – biochemical, luminescence, ADME assay, primary screen; P11712; CYP2C9 Supersomes, luciferin-H conversion; inhibition, % at 5 µM; 96,000 tested, 20% active; AID 777, 2007;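 active = blocking of liver enzyme CYP2C9 beyond about 50% at 5 µM, limit read from the data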
sEH inhibitor = soluble epoxide hydrolase inhibitors, primary screen, biochemical, human sEH; inhibition, % at 2 µM; Bifunctional epoxide hydrolase 2 (Homo sapiens), P34913; 91,000 tested, 0.34% active; recombinant human sEH enzymatic activity assay; in the data active = inhibition above about 80%
CYP2C9 activ = human CYP2C9 activators, primary screen, biochemical, luminescence. Cytochrome P450 2C9 (Homo sapiens), P11712. recombinant CYP2C9, luciferin-H conversion; stronger effect = higher value; factor 1 = untreated enzyme, 0 = blocked. activation factor at 5 µM. 96,000 tested, 1.4% active. AID 1024, 2008;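 active = activation factor of 2 or more for CYP2C9 at a 5 µM dose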;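 also: 0 = sulfaphenazole-blocked wells and 1 = vehicle-only wells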
CYP2C19 inhib = blockers of cytochrome P450 2C19 activity – biochemical, luminescence, ADME assay, primary screen | CYP2C19 Supersomes, luciferin-H EGE luminescence, 30 min | inhibition, % at 5 µM | 96,000 tested, 21% active;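 active = CYP2C19 inhibition above a set limit at 5 µM in the primary screen, cut at about 50% in these data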;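 also: plate controls were negative control wells for no effect and 2.5 mM tranylcypromine positive control for full effect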
Target sequence (P33261 whole entry, looked up): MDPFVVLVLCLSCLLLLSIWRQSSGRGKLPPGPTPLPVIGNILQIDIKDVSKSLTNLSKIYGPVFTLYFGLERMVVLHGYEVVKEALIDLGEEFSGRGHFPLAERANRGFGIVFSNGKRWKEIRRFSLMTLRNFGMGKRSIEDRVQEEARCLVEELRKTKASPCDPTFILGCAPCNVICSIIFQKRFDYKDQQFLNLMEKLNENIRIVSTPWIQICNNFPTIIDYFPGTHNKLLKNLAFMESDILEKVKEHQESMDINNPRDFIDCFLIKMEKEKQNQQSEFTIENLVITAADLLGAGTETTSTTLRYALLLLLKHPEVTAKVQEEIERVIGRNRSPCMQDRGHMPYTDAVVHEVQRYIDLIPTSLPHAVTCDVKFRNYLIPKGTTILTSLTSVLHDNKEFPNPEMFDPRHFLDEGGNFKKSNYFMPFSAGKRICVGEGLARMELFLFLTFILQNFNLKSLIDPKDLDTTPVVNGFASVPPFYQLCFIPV
CYP2C19 activ = human CYP2C19 activators, primary screen, biochemical, luminescence | 96,000 tested, under 10 active | AID 1025, 2008 | activation factor at 5 µM | Cytochrome P450 2C19 (Homo sapiens), P33261 | recombinant CYP2C19, luciferin-H EGE luminescence; stronger effect = higher value; 0 = fully inhibited enzyme, 1 = untreated enzyme;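 active = activation factor of at least 2 at 5 µM in the primary screen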;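 also: 0 = wells with 2.5 mM tranylcypromine and 1 = vehicle-only wells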
* = called active by the depositor; · = not tested or not shown. Sampled rows, rich in hits. Any-hit rate of the full collection: about 27%.

SMILES | sEH activator | CYP2C9 inhib | sEH inhibitor | CYP2C9 activ | CYP2C19 inhib | CYP2C19 activ
Cc1cc(-n2c(C)cc(C(=O)CSc3ccc4c(c3)OCCO4)c2C)no1 | 4.1 | 31.2 | -4.5 | 0.7 | 89.1* | 0.1
Cc1nn(C)cc1C=NCCOCc1ccccc1 | -6.5 | -8.0 | 9.1 | 1.1 | -5.6 | 1.1
O=C(CSc1nnc(COc2ccccc2)n1-c1ccccc1)c1cccs1 | · | 96.8* | · | 0 | 97.5* | 0
Nc1ccc(C(O)(C(F)(F)F)C(F)(F)F)cc1 | -2.0 | 6.9 | 1.9 | 0.9 | -4.2 | 1
Nc1ccc(Sc2cc(Cl)nc(N)n2)cc1 | -7.3 | 74.5* | 9.3 | 0.3 | 53.3* | 0.5
CCCc1nc(SCC(=O)c2ccccc2)c2c(=O)n(C)c(=O)n(C)c2n1 | · | 86.0* | · | 0.1 | 3.1 | 1
COc1ccc(C(C)=O)cc1COC(=O)c1ccc(OCc2c(C)noc2C)cc1 | 0.6 | 75.9* | -0.1 | 0.2 | 88.4* | 0.1
COC(CNC(=O)c1cc(C)nn1-c1ccccc1)OC | 20.9 | 6.8 | -21.1 | 0.9 | 6.0 | 0.9
CCNS(=O)(=O)c1ccc(NC(=O)c2cccnc2)cc1 | · | 78.2* | · | 0.2 | -1.2 | 1
O=C(COc1ccccc1)N(CCc1ccccc1)c1nc(-c2ccc(F)cc2)cs1 | 0.9 | 80.6* | -0.1 | 0.2 | 3.3 | 1
NS(=O)(=O)c1ccc(NC(=O)C2COc3ccccc3O2)cc1 (stereo unspecified) | 0.1 | 16.5 | -2.4 | 0.8 | 14.4 | 0.9
CN(C)/N=C/C=C1\CC/C(=C\c2ccc(Br)cc2)C1=O | -12.6 | -11.0 | 10.0 | 1.1 | 53.9* | 0.5
Cn1c(=O)oc2cc(S(=O)(=O)N3CCCC(C(=O)Nc4ccc5c(c4)OCCO5)C3)ccc21 (stereo unspecified) | -38.3 | 9.0 | 40.4 | 0.9 | 27.2 | 0.7
COc1ccc(CCNC(=O)CCN2C(=O)COc3ccc(C)cc32)cc1OC | 13.7 | 19.6 | -12.5 | 0.8 | 31.2 | 0.7
O=C(CN1CCN(c2ccccn2)CC1)Nc1ccc(Cl)c(C(F)(F)F)c1 | -4.2 | 5.4 | 4.2 | 0.9 | 4.5 | 1
O=C(NCC(=O)N(Cc1ccco1)C(C(=O)NC1CCCCC1)c1cccnc1)c1cccs1 (stereo unspecified) | -1.9 | 29.1 | -0.5 | 0.7 | 57.0* | 0.4
O=C1CCC([N+](=O)[O-])C(c2ccc(Cl)cc2Cl)N1 (stereo unspecified) | 16.3 | -11.0 | -19.4 | 1.1 | -0.8 | 1
N#Cc1c(N)n(CCNC(=O)c2ccc(Cl)cc2)c2nc3ccccc3nc12 | -1.4 | -3.8 | 2.3 | 1 | 10.0 | 0.9
CCOC(=O)c1c(NC(=O)CSc2nnc(Cc3ccccc3)o2)sc(C(C)=O)c1C | -0.3 | 52.1* | -2.4 | 0.5 | 39.1 | 0.6
O=C(Cn1cnc2ccccc21)OCC(=O)N1CCc2ccccc2C1 | · | 7.1 | · | 0.9 | 5.3 | 0.9
Cc1ccc(OCc2nc(-c3ccccn3)no2)c(Br)c1 | -0.3 | 30.7 | 0.4 | 0.7 | 83.5* | 0.2
O=C(NCC(=O)N(CC1CCCO1)C1(C(=O)NC2CCCCC2)CCCCC1)c1ccccc1 (stereo unspecified) | 3.0 | -1.9 | -5.5 | 1 | -1.7 | 1
CCOc1c(OC(C)=O)ccc(/C=C2\N=C(SCC)SC2=O)c1[N+](=O)[O-] | 0.9 | 20.1 | -1.2 | 0.8 | 4.4 | 1
Cc1ccc(-c2nnc3ccc(SCC(=O)N4CCc5ccccc54)nn23)cc1 | · | 99.7* | · | 0 | 19.7 | 0.8
CSc1nc2ccc(N3C(=O)C4CCCCC4C3=O)cc2s1 (stereo unspecified) | 8.3 | 15.1 | -6.4 | 0.8 | 9.8 | 0.9
SMILES | sEH activator | CYP2C9 inhib | sEH inhibitor | CYP2C9 activ | CYP2C19 inhib | CYP2C19 activ
NC(=O)C1CCN(C(c2ccccc2Cl)c2nnnn2Cc2ccc3c(c2)OCO3)CC1 (stereo unspecified) | 3.4 | 68.1* | -5.2 | 0.3 | 81.1* | 0.2
O=S(=O)(c1cccs1)N1CCCc2ccccc21 | 10.9 | -112.6 | -13.1 | 2.1* | 84.6* | 0.2
COc1ccc(/C=C/c2ccncc2)c2ccccc12 | 5.0 | 54.4* | -3.6 | 0.5 | 88.1* | 0.1
CSc1nc(N(C)NC(=O)c2ccc(Cl)cc2)c2ccccc2n1 | -6.8 | 17.4 | 8.5 | 0.8 | -0.3 | 1
COc1ccc(NC(=O)N(CCN2CCCC2)Cc2cc3cc(OC)c(OC)cc3[nH]c2=O)cc1 | -6.3 | 75.0* | 11.1 | 0.3 | 2.4 | 1
CCCNC(=O)NC1C(NC(=O)NCCC)N(C)C(=O)N1C (stereo unspecified) | 11.3 | 0.9 | -8.3 | 1 | 9.2 | 0.9
COc1ccc(OCCSc2nnc(C)n2-c2ccccc2)cc1 | 5.1 | · | -4.5 | · | · | ·
CC(CC(=O)c1cccs1)CC(=O)c1cccs1 | · | 93.3* | · | 0.1 | 100.3* | 0
Fc1ccccc1CNc1cc(Cl)cc(Cl)c1 | 15.8 | · | -12.9 | · | · | ·
COc1ccc(Cl)cc1NC(=O)c1cnc2n(c1=O)CCS2 | · | -86.2 | · | 1.9 | -3.5 | 1
COC(=O)COc1ccc(S(=O)(=O)Nc2cc(OC)ccc2OC)cc1 | 34.0 | -86.5 | -35.0 | 1.9 | 98.9* | 0
Cc1ccc(-c2nc3cccnc3s2)cc1NS(=O)(=O)c1ccc2c(c1)OCCO2 | -12.6 | 73.8* | 11.2 | 0.3 | -13.5 | 1.1
CCN(CC)S(=O)(=O)c1ccc(-c2nnc(SCC(=O)Nc3ccc(OC)c(OC)c3)o2)cc1 | 5.4 | 69.7* | -4.6 | 0.3 | 21.3 | 0.8
COc1ccc(Cl)cc1Nc1nc(N2CCCC2)nc(N2CCCC2)n1 | · | 1.2 | · | 1 | -11.7 | 1.1
Cc1ccc2nc(C)c(C)nc2c1N | 16.3 | 14.5 | -14.2 | 0.9 | 77.4* | 0.2
CCOC(=O)N1CCN(C(=O)c2cc(-c3ccc(OCC)cc3)nc3ccccc23)CC1 | · | 76.4* | · | 0.2 | 16.2 | 0.8
C=C(C)C(=O)OCCCCCCOc1ccc(C(=O)O)cc1 | · | 34.6 | · | 0.7 | 26.7 | 0.7
CCOC(=O)C1=C(C)OC(N)=C(C#N)C1c1ccc(C)o1 (stereo unspecified) | 7.0 | 57.5* | -6.8 | 0.4 | 97.6* | 0
COc1cc(-c2nn3c(C4CCCCC4)nnc3s2)cc(OC)c1OC | 14.4 | 83.7* | -14.5 | 0.2 | 21.6 | 0.8
Cc1noc(C)c1S(=O)(=O)N(C)CC(=O)NCc1ccccc1 | -9.7 | -1.2 | 8.5 | 1 | 5.4 | 0.9
CS(=O)(=O)N(Cc1cc2ccccc2[nH]c1=O)C1CCCCC1 | 11.3 | 23.0 | -11.9 | 0.8 | 20.7 | 0.8
O=C(c1ccco1)N1CCN(c2ccc(Cl)c(Cl)c2)CC1 | -6.9 | · | 6.0 | · | · | ·
CCN(CC)C(=O)CSc1nc2c(sc(=S)n2CC)c(=O)n1-c1ccccc1 | -15.2 | 34.3 | 14.1 | 0.7 | 36.4 | 0.6
